Among the data in PubChem BioAssay (EPA / NIEHS) are outcome and AC50 values, retold here.

“And” between values parts separate entries of the source, which are not always exact repeats. Equal entries are not always repeated. A structure can be active in one record and inactive in another. The source made the active and inactive calls. The calls were made as follows: active = hit-call score of the fitted dose curve at least 0.9, where 1 is the maximum; inactive = score below 0.9.

A short description of test [1]: ATG_NFI_CIS: Attagene CIS-FACTORIAL HepG2 Assay for human Nuclear Factor I (NFI) (AID 2282989). The note with it: HepG2 cis-regulatory reporter, NFI response element transcription; actives raise or lower the signal. A digest of the protocol: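 HepG2, transient MRTU, 24 h exposure; RNA→cDNA→PCR→FAM label→HpaI→CE fluorescence. Bidirectional fit, DMSO = baseline.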
The target in test [2] is Myc proto-oncogene protein (Homo sapiens) (UniProt P01106). The test is described as follows: ATG_Myc_CIS: Attagene CIS-FACTORIAL HepG2 Assay for human Myelocytomatosis (Myc) Proto-Oncogene Transcription Factor (AID 2282990). The note with it: HepG2, Attagene cis-reporter transcription factor activity; actives raise or lower the signal. A digest of the protocol:
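HepG2, transient MRTU transfection (cis promoters, endogenous TFs); 24 h dosing; TriZol RNA → oligo(dT) RT → PCR → 6-FAM primer extension → HpaI cut → CE. Bidirectional fit vs DMSO.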

Test [3] in a line: ATG_NF_kB_CIS: Attagene CIS-FACTORIAL HepG2 Assay for human Nuclear Factor Kappa B (NF-kB) (AID 2282991). The note with it: HepG2 Attagene cis-factorial NF-kB reporter mRNA; actives raise or lower the signal. A digest of the protocol:
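Fluorescence of labelled RT-PCR products separated by capillary electrophoresis gives reporter mRNA levels from transfected HepG2 cells exposed 24 h; values are fitted in both directions relative to DMSO.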

Test [4] in a line: ATG_NRF2_ARE_CIS: Attagene CIS-FACTORIAL HepG2 Assay for human Nuclear Factor Erythroid 2 Related Factor 2 (NFR2) response to Antioxidant Response Elements (ARE) (AID 2282992). The note with it: HepG2 Attagene ARE/NRF2 reporter, transcription factor activity; actives raise or lower the signal. Summed up:
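Fluorescence intensity of reporter-specific cDNA fragments, separated by capillary electrophoresis, reflects mRNA induction in transfected HepG2 cells at 24 h. Activity is fitted bidirectionally, DMSO serving as baseline.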

The nature of test [5]: ATG_Oct_MLP_CIS: Attagene CIS-FACTORIAL HepG2 Assay for human Octamer-Binding Transcription Factor (Oct) (AID 2282993). The note with it: HepG2 Attagene cis-factorial Oct reporter, mRNA; actives raise or lower the signal. Summed up:
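Multiplexed cis-reporter assay in human liver HepG2 cells, 24 h incubation. Reporter RNA amplified and labelled, then resolved by capillary electrophoresis; DMSO serves as negative control and baseline.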

Test [6] addresses Cellular tumor antigen p53 (Homo sapiens) (UniProt P04637). Description: ATG_p53_CIS: Attagene CIS-FACTORIAL HepG2 Assay for human p53 Transcription Factor (AID 2282994). The note with it: HepG2 p53 cis-element reporter, Attagene mRNA; actives raise or lower the signal. A digest of the protocol: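 Transiently transfected HepG2 (multiple cis reporter transcription units); exposure 24 h; reporter RNA via RT-PCR, 6-FAM extension, 2 h HpaI digest at 37 C, CE detection; DMSO baseline.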

Test [7] is described as follows: BSK_3C_TissueFactor: BioMAP Diversity Plus: 3C Assay for Tissue Factor Biomarker Activity (AID 2282997). The note with it: BioMAP 3C HUVEC, tissue factor biomarker readout; actives raise or lower the signal. A digest of the protocol: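 Cells used were primary human umbilical vein endothelial cells. They were dosed with chemical, and after 24 h Tissue Factor was quantified by ELISA. Curves were fitted bidirectionally with DMSO as baseline.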

A short description of test [8]: BSK_3C_uPAR: BioMAP Diversity Plus: 3C Assay for Urokinase-type plasminogen activator receptor (uPAR) Biomarker Activity (AID 2282998). The note with it: BioMAP 3C HUVEC, uPAR biomarker ELISA; actives raise or lower the signal. A digest of the protocol:
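Dose primary human umbilical vein endothelial cells, incubate 24 h, measure cell-surface uPAR by ELISA, then fit the signal in both directions against the DMSO negative control.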

Test [9] can be described thus: BSK_3C_VCAM1: BioMAP Diversity Plus: 3C Assay for Vascular cell adhesion molecule 1 (VCAM1) Biomarker Activity (AID 2282999). The note with it: BioMAP 3C HUVEC, VCAM1 ELISA, cytokine-stimulated; actives raise or lower the signal. A digest of the protocol: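 Activity fitted in both directions relative to DMSO, with ELISA measurement of the surface marker on primary HUVEC (3C) at 24 h post-treatment; parallel SRB staining (0.1% SRB, TCA-fixed, 560 nm) flagged overt cytotoxicity.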

Test [10] can be described thus: BSK_4H_Eotaxin3: BioMAP Diversity Plus: 4H Assay for Eotaxin 3 Biomarker Activity (AID 2283000).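 As to outcome: CCL26 protein level quantified by ELISA in parallel with SRB cytotoxicity check.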 The note with it: primary human endothelial cells (HUVEC); actives raise or lower the signal. A digest of the protocol: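 Endothelial primary cells (human umbilical vein) exposed to compound for 24 h. ELISA detection of Eotaxin-3.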

Sequence of Myc proto-oncogene protein (Homo sapiens) (P01106 whole entry, looked up): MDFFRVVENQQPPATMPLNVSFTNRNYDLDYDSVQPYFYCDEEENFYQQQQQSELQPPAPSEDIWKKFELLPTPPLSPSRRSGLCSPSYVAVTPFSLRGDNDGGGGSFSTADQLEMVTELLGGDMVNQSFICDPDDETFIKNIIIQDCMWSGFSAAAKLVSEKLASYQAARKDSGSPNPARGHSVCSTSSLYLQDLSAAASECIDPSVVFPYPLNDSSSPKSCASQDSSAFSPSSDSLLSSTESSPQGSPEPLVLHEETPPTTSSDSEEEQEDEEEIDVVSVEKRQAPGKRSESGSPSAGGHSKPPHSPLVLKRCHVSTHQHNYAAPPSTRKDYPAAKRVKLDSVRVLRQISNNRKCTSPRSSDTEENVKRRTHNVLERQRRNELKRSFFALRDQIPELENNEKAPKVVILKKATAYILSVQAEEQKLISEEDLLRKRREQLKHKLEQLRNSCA
Sequence of Cellular tumor antigen p53 (Homo sapiens) (P04637 whole entry, looked up): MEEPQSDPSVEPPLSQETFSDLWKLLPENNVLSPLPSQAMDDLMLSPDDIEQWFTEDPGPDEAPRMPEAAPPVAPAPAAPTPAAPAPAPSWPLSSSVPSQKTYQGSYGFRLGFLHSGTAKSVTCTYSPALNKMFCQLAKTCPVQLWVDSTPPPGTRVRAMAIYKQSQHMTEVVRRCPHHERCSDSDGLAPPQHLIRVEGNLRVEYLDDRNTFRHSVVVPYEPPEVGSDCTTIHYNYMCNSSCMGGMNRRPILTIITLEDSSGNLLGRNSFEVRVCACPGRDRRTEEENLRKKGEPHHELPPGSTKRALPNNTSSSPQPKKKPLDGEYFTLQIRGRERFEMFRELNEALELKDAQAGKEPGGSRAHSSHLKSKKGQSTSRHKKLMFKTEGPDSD

Take `CN1C(=O)N(c2ccccc2Br)Cc2cnc(Nc3ccc4c(c3)OCC(CO)O4)nc21` (stereo not drawn): the call in test [1], in test [3] and in [4] was inactive. Further, the AC50 in test [2] was 2.93 µM (active); in test [5], 9.54 µM (active); in [6], 0.0368 µM (active); in test [7] it was 9.9 µM (active); in [8], 10.7 µM (active); in [9] it was 33.6 µM (active). The AC50 in [10] was 9.49 µM (active).
As for `CC(=O)N1CCN(c2ccc(OC[C@H]3CO[C@](Cn4ccnc4)(c4ccc(Cl)cc4Cl)O3)cc2)CC1`, the call in test [1], in [2], in [3], in test [6] and in [9] was inactive. Also, the AC50 in test [4] is 24 µM (active); in test [5], 9.69 µM (active); in test [7], 31.1 µM (active); in [8], 29.8 µM (active); in [10], 33.7 µM (active).
`CCCCCc1ccc(N)cc1`: the compound was called inactive in test [1], in [2], in [3], in test [5], in [6] and in test [7]. In addition, the outcome in test [8] and in test [9] was inactive. Moreover, the AC50 was 20.2 µM (active) in test [3]; 6.21 µM (active) and 6.72 µM (active) in test [6]; 14 µM (active) in test [10].
Take `Clc1ccccc1C(c1ccccc1)(c1ccccc1)n1ccnc1`: the compound was classed as inactive in test [1], in test [2], in test [3] and in test [6]. Besides, the AC50 was 5.21 µM (active) in test [4]; 11.1 µM (active) in test [5]; 31 µM (active) in [7]; 14.8 µM (active) in test [8]; 33.1 µM (active) in test [9].
Regarding `CC(C)(c1cc(Br)c(O)c(Br)c1)c1cc(Br)c(O)c(Br)c1`, the AC50 was 57.6 µM (active) and 54.7 µM (active) in test [1]; 38.2 µM (active) in [2]; 55.9 µM (active) and 57.6 µM (active) in test [4]; 47 µM (active) and 40.3 µM (active) in [5]; 22.9 µM (active) in [6]; 31.1 µM (active) in test [7]. Also, the AC50 in test [9] is 32.1 µM (active). Further, the outcome in test [2], in test [3] and in [6] was inactive.
As for `Cc1cccc2ccccc12`, the compound was classed as inactive in [1], in [2], in test [3], in test [4], in test [5] and in test [6]. Besides, the outcome in [7] and in [9] was inactive.
For the compound `Cc1cc2c(cc1C(F)(F)F)N(C(=O)Nc1ccc(Oc3cccnc3C)nc1)CC2`, the outcome in [1], in [2], in test [3], in test [4], in [5] and in [6] was inactive. Moreover, the outcome in test [8] and in [9] was inactive. Moreover, the AC50 in test [7] is 0.623 µM (active).
Turning to `O=C(O)Cn1c(=O)n(Cc2ccc(Br)cc2F)c(=O)c2ccc(Cl)cc21`, the compound was called inactive in test [1], in [2], in test [5], in [6], in [7] and in test [8]. Further, the outcome in [9] was inactive. In addition, the AC50 was 161 µM (active) in test [3] and 26.5 µM (active) in [4].
Regarding `O=c1c(-c2ccc(O)cc2)coc2cc(O)cc(O)c12`, the AC50 is 27.1 µM (active) in test [1]; 73.5 µM (active) and 168 µM (active) in test [3]; 49.4 µM (active) in test [5]. For the same compound, the result in test [1], in test [2], in [3], in test [4], in test [5] and in test [6] was inactive. For the same compound, the outcome in test [7] and in test [9] was inactive.
In the case of `CCOC(=O)O[C@H](C)OC(=O)c1ccc2c(c1)cc(C(=O)NC1CCN(C(C)C)CC1)n2Cc1cc(-c2ccc(Cl)s2)on1`, the call in test [1], in test [2], in [3], in test [5] and in test [6] was inactive. Further, the AC50 was 9.33 µM (active) in test [4]; 9.97 µM (active) in test [7]; 6.09 µM (active) in test [8]; 5.69 µM (active) in [9]; 8.87 µM (active) in test [10].
In the case of `CCN(Cc1cccnc1)C(=O)c1cccc(Cl)c1[C@]1(C)C(=O)N(Cc2ccc(OC)cc2OC)c2ccc(Cl)cc21`, the outcome in test [1], in [2] and in [3] was inactive. In addition, the AC50 in test [4] is 5.87 µM (active); in test [5], 2.6 µM (active); in test [6] it was 4.98 µM (active); in test [7], 9.45 µM (active); in test [8], 5.85 µM (active); in test [9] it was 7.09 µM (active). Also, the AC50 in test [10] is 11.4 µM (active).
As for `COc1ccc2cc(S(=O)(=O)N[C@H](CC(=O)N[C@H](Cc3ccc(CN4[C@H](C)CCC[C@@H]4C)cc3)C(=O)N(C)C(C)C)c3ccc4c(c3)OCO4)ccc2c1`, the outcome in [1], in test [2] and in test [3] was inactive. The AC50 in test [4] was 11 µM (active); in [5] it was 11 µM (active); in [6], 11 µM (active); in test [7], 5.1 µM (active); in [8], 19.1 µM (active); in [9], 16.4 µM (active).
As for `O=c1ccc2ccccc2o1`, the call in [1], in test [2], in [3], in [4], in test [5] and in test [6] was inactive. The outcome in test [7], in [8] and in [9] was inactive.
For the compound `Cc1cn([C@H]2C[C@H](N=[N+]=[N-])[C@@H](CO)O2)c(=O)[nH]c1=O`, the compound was called inactive in test [1], in test [2], in test [3], in test [4], in [5] and in [6]. The outcome in test [7], in [8] and in test [9] was inactive.
`c1ccc2n[nH]nc2c1`: the compound was classed as inactive in test [1], in test [2], in test [3], in test [4], in test [5] and in [6]. In addition, the result in [7], in [8], in test [9] and in test [10] was inactive.
Consider `CCCCCCCCOC(=O)c1cc(O)c(O)c(O)c1`, for which the outcome in test [1], in test [2], in [3], in test [5] and in test [6] was inactive. Moreover, the AC50 in test [4] is 5.96 µM (active); in test [7], 20 µM (active); in test [9], 32.5 µM (active).
For `O=C(O)Cc1cc(I)c(Oc2ccc(O)c(I)c2)c(I)c1`, the outcome in test [1], in test [2], in test [3], in test [5], in test [6] and in [7] was inactive. In addition, the outcome in [9] was inactive. Also, the concentration at half-maximal activity (AC50) is 70 µM (active) [middle of 4 runs] in test [4]; 35.7 µM (active) and 100 µM (active) in [5]; 25.9 µM (active) and 26.4 µM (active) and 9.57 µM (active) in test [6]; 31.3 µM (active) in [10].
